The supplement of paper PMC11018630
Where a name gives a salt, the structure may show the parent alone. ± gives the standard deviation of the averaged measurements. The full ranking holds about 1,100 compounds; the median of “day of extracellular matrix detachment from plate” is about 16, and the lowest 2% start at about 10. This excerpt belongs to a sample that is enriched for the lowest values.

system: RDEB dermal fibroblasts EB71; assay: day of extracellular matrix detachment from plate (days); higher = delayed detachment (less fibrotic matrix); conditions: compound concentration: 10 uM

Compound | day of extracellular matrix detachment from plate
CO[C@H]1/C=C/O[C@@]2(C)Oc3c(C)c(O)c4c(O)c(c(/C=N/N5CCN(C6CCCC6)CC5)c(O)c4c3C2=O)NC(=O)/C(C)=C\C=C\[C@H](C)[C@H](O)[C@@H](C)[C@@H](O)[C@@H](C)[C@H](OC(C)=O)[C@@H]1C [Rifapentine] | 12
C[C@@H]1CC(=O)NN=C1c1ccc(NN=C(C#N)C#N)cc1 [Levosimendan] | 19.3 ± 6.3
CC[C@@H](CO)NCCN[C@@H](CC)CO [Ethambutol HCl] | 15.3 ± 2.3
Cc1c(C)c2c(c(C)c1O)CC[C@@](C)(CCC[C@H](C)CCC[C@H](C)CCCC(C)C)O2 [Vitamin E] | 17.3 ± 2.5
CCOc1ccccc1OC(c1ccccc1)C1CNCCO1 (stereo not drawn) [Reboxetine mesylate] | 18
N[C@@H](CC(=O)N1CCn2c(nnc2C(F)(F)F)C1)Cc1cc(F)c(F)cc1F [Sitagliptin phosphate monohydrate] | 18
C#C[C@]1(O)CC[C@H]2[C@@H]3CCc4cc(O)ccc4[C@H]3CC[C@@]21C [Ethinyl Estradiol] | 14
C#C[C@]1(O)CC[C@H]2[C@@H]3CCC4=CC(=O)CC[C@@H]4[C@H]3CC[C@@]21C [Norethindrone] | 19
C#C[C@]1(O)CC[C@H]2[C@@H]3CCc4cc(OC)ccc4[C@H]3CC[C@@]21C [Mestranol] | 10 ± 1.7
CCC(C)(C)c1ccc(CC(C)CN2C[C@@H](C)O[C@@H](C)C2)cc1 (stereo partly drawn) [Amorolfine HCl] | 12
Cc1cc(/C=C/C#N)cc(C)c1Nc1ccnc(Nc2ccc(C#N)cc2)n1 [Rilpivirine] | 27
O[C@H]1[C@H](O)[C@@H](O)[C@H](O)[C@@H](O)[C@H]1O [i-Inositol] | 13
CS(=O)(=O)c1ccc(C(=O)Nc2ccc(Cl)c(-c3ccccn3)c2)c(Cl)c1 [Vismodegib (GDC-0449)] | 14.3 ± 1.1
COc1cccc(-c2ccc(NC(=O)C3=C(C(=O)O)CCC3)c(F)c2)c1 [Vidofludimus] | 16.3 ± 1.1
CCOc1cc([C@@H](CS(C)(=O)=O)N2C(=O)c3cccc(NC(C)=O)c3C2=O)ccc1OC | 12.7 ± 2.9
O=C1CC[C@@H](C(=O)N2CSC[C@H]2C(=O)O)N1 [Pidotimod] | 15.3 ± 2.3
CNC[C@H](O)c1cccc(O)c1 [Phenylephrine HCl] | 12
CNC[C@H](O)c1ccc(O)c(O)c1 [Epinephrine HCl] | 16.3 ± 4
CC(C)(C)NCC(O)c1ccc(O)c(CO)c1 (stereo not drawn) [Salbutamol Sulfate] | 19

Compound | day of extracellular matrix detachment from plate
CC(C)NCC(O)c1ccc(O)c(O)c1 (stereo not drawn) [Isoprenaline HCl] | 11 ± 1.7
CNC[C@H](O)c1ccc(O)c(O)c1 [Epinephrine Bitartrate] | 9
CNC[C@@H](O)c1ccc(O)c(O)c1 [L-Adrenaline] | 10 ± 1.7
NC[C@H](O)c1ccc(O)c(O)c1 [Noradrenaline bitartrate monohydrate] | 16.7 ± 2.3
O=C(/C=C/C=C/c1ccc2c(c1)OCO2)N1CCCCC1 [Piperine] | 11 ± 1.7
Cc1ccsc1C(=CCCN1CCC[C@@H](C(=O)O)C1)c1sccc1C [Tiagabine hydrochloride] | 17.2 ± 2
Cc1ccsc1C(=CCCN1CCC[C@@H](C(=O)O)C1)c1sccc1C [Tiagabine] | 17
Cc1c(-c2ccnn2C)cc(C(=O)NCc2ccc(S(C)(=O)=O)cn2)c(=O)n1-c1cccc(C(F)(F)F)c1 [Alvelestat (AZD9668)] | 13.7 ± 1.1
CCCNS(=O)(=O)Nc1ncnc(OCCOc2ncc(Br)cn2)c1-c1ccc(Br)cc1 [Macitentan] | 9.67 ± 1.1
O=C(O)c1cc(=O)c2ccccc2o1 [Chromocarb] | 13
OCC(O)CN1CCN(c2ccccc2)CC1 (stereo not drawn) [Dropropizine] | 15
C=C1CC[C@H](O)C/C1=C/C=C1\CCC[C@]2(C)[C@@H]([C@H](C)/C=C/[C@H](C)C(C)C)CC[C@@H]12 [Vitamin D2] | 18
CC(=O)/N=c1/sc(S(N)(=O)=O)nn1C [Methazolamide] | 18
O=C1C(O)=C([C@H]2CC[C@H](c3ccc(Cl)cc3)CC2)C(=O)c2ccccc21 [Atovaquone] | 18
CC[C@H](Nc1ncnc2[nH]cnc12)c1nc2cccc(F)c2c(=O)n1-c1ccccc1 [CAL-101 (Idelalisib, GS-1101)] | 22.3 ± 1.1
O=C([O-])C(O)[C@H](O)[C@@H](O)[C@H](O)[C@H](O)CO.O=C([O-])C(O)[C@H](O)[C@@H](O)[C@H](O)[C@H](O)CO.[Ca+2] (stereo partly drawn) [Calcium Gluceptate] | 18
S=c1[nH]cnc2nc[nH]c12 [Mercaptopurine (6-MP)] | 15 ± 1.7
O=c1[nH]c(=O)n([C@H]2C[C@H](O)[C@@H](CO)O2)cc1I [Idoxuridine] | 23
COc1cc(OC)c(C(=O)CCCN2CCCC2)c(OC)c1 [Buflomedil HCl] | 20 ± 1.7
